High-throughput results from PubChem BioAssay.
An excerpt weighted towards active compounds, which were near 2.9% of everything screened.
Shn3 inh set2: reduction of Shn3 3'UTR firefly luciferase signal, primary screen, Schnurri-3 inhibitor project, cell-based, Clone20 osteoblasts, set 2; inhibition, % at 12.5 µM; 360,000 compounds, 0.52% hits; Clone20 osteoblast Shn3 3'UTR firefly luciferase, 24 h; AID 588674, 2011;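 active means mean inhibition of at least 75% with every replicate also reaching 75%; inconclusive means mean inhibition at least 75% but some replicate below; inactive means mean inhibition below 75%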;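 further: 0% = median of neutral control wells and 100% = pilot-screen positive control compound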
KKLEB cytotox: cytotoxicity in KKLEB CF airway cells, primary screen, cytotoxicity control for CF NF-kB inhibitor project, cell-based, uHTS, fluorescence assay plates | activity change (cytotoxicity), % at 5 µM | AID 602141, 2011 | 360,000 compounds, 0.36% hits | KKLEB CF airway cells viability, ATPlite luminescence, overnight; active compounds read low; cells stimulated with P. aeruginosa culture filtrate;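 active means corrected activity change at or below -50% at 5 µM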
Peg3 prom inh: Peg3 promoter-driven luciferase inhibitors, primary screen, cell-based, HeLa, luciferase luminescence. inhibition, % at 20 µM. 360,000 compounds, 1.7% hits. HeLa PEG-Prom luciferase reporter, overnight. AID 588405, 2011;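 active means inhibition of at least 50% at 20 µM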
EBV LMP1 NFkB: EBV LMP1-driven NF-kappaB luciferase reporter inhibitors, primary screen, cell-based, luminescence, single point. LMP1-induced NF-kappaB luciferase reporter cells. inhibition, % at 12.5 µM. 350,000 compounds, 0.69% hits. AID 504558, 2011; in the data active means inhibition above about 41%; inconclusive means no clear call, values can overlap the other calls;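 further: 0% = neutral control wells and 100% = reference inhibitor control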
HIF-2a inh: HIF-2a reporter inhibitors, primary screen, luminescence, 786-0 RCC cells; 360,000 compounds, 0.72% hits; AID 624352, 2012; 786-0 RCC cells HIF-2a reporter, luciferase luminescence, overnight; inhibition, % at 18.8 µM;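 active means inhibition of the luminescence signal of 40% or more relative to plate controls, in a single-dose primary screen at 18.75 µM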
CF NFkB inh: inhibitors of PAF-induced NF-kB signaling, primary screen, cell-based, GFP fluorescence, uHTS | AID 588850, 2011 | 360,000 compounds, 0.86% hits | KKLEB NF-kB-GFP reporter, GFP fluorescence overnight | inhibition, % at 5 µM;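 active means at least 50% inhibition at 5 µM, scaled per plate between neutral and stimulator controls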;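 further: PAF is a Pseudomonas aeruginosa culture filtrate used as stimulus; plate controls were PAF-stimulated DMSO wells for no effect and unstimulated DMSO wells for full effect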
* marks the source's active call; other numbers are inactive results; ! = not active in a repeat.

FC(F)(F)c1cc(CO[C@@H]2CCCN[C@@H]2c2ccccc2)cc(C(F)(F)F)c1 was read as Shn3 inh set2 -15.3, KKLEB cytotox 4.0, Peg3 prom inh 71.8*, EBV LMP1 NFkB -12.4, HIF-2a inh -1.6 and CF NFkB inh 11.9.
COc1ccc2nc(C)cc(SCC(=O)N/N=C/c3ccc(O)cc3O)c2c1 was read as Shn3 inh set2 86.9*, KKLEB cytotox -14.2, Peg3 prom inh 33.8, EBV LMP1 NFkB 6.4, HIF-2a inh 21.4 and CF NFkB inh 11.8.
COC1=CC(=O)c2ccccc2C1=O was read as Shn3 inh set2 35.9, KKLEB cytotox -28.7, Peg3 prom inh 24.3, EBV LMP1 NFkB -10.1, HIF-2a inh 28.6 and CF NFkB inh 91.4*.
`Oc1ccccc1-c1nnc(SCCN2CCOCC2)n1Cc1ccccc1` gave Shn3 inh set2 51.5, KKLEB cytotox 0.2, Peg3 prom inh 53.4*, EBV LMP1 NFkB -1.8, HIF-2a inh -20.1 and CF NFkB inh 5.5.
For COc1ccc(/C=C2\C(=O)ON=C2c2ccccc2)cc1OC the results were Shn3 inh set2 -49.1, KKLEB cytotox 1.6, Peg3 prom inh 37.7, EBV LMP1 NFkB -4.1, HIF-2a inh 22.4 and CF NFkB inh -10.6.
Screening CCOc1ccc(C(O)(CCC(C)C)C(CN2CCOCC2)c2ccccc2)cc1 (stereo unspecified) returned Shn3 inh set2 20.0, KKLEB cytotox -7.7, Peg3 prom inh 17.8, EBV LMP1 NFkB 8.2, HIF-2a inh 17.6 and CF NFkB inh 7.0.
Screening O=C(c1ccc(Cl)c(S(=O)(=O)N2CCc3ccccc32)c1)N1CCN(c2ccccc2O)CC1 returned Shn3 inh set2 40.4, KKLEB cytotox -13.9, Peg3 prom inh 68.9*, EBV LMP1 NFkB 5.5, HIF-2a inh 10.5 and CF NFkB inh -4.4.
CCN1C(=O)CSc2ccc(C(=O)NC3CCCCC3)cc21 was read as Shn3 inh set2 -2.5, KKLEB cytotox 1.9, Peg3 prom inh -3.1, EBV LMP1 NFkB 5.3, HIF-2a inh -10.6 and CF NFkB inh -1.8.
Screening CC(C)Oc1ccc(C(=O)/C=C2/C(=O)Nc3ccccc32)cc1 returned Shn3 inh set2 8.4, KKLEB cytotox -15.9, Peg3 prom inh 4.7, EBV LMP1 NFkB -6.0, HIF-2a inh -6.5 and CF NFkB inh 15.3.
COc1cccc(Nc2nc(C(N)Cc3ccc(F)cc3)cs2)n1 (stereo unspecified) was read as Shn3 inh set2 -7.0, KKLEB cytotox -28.2, Peg3 prom inh 113.9*, HIF-2a inh -8.8 and CF NFkB inh 36.9.
`COC(=O)C(C)NC(=S)N1CCN(c2c(F)cc3c(=O)c(C(=O)O)cn(C4CC4)c3c2OC)CC1C` (stereo unspecified) gave Shn3 inh set2 26.4, KKLEB cytotox 8.5, Peg3 prom inh 11.6, EBV LMP1 NFkB -5.8, HIF-2a inh 23.1 and CF NFkB inh 12.5.
`O=C(c1cc(C(=O)NCCc2ccccc2)c(=O)n(CCc2ccccc2)c1)c1cc(Cl)ccc1O` gave Shn3 inh set2 43.8, KKLEB cytotox -24.1, Peg3 prom inh 51.9*, EBV LMP1 NFkB 4.5, HIF-2a inh 10.0 and CF NFkB inh 35.7.
For C[C@H](CO)N1C[C@H](C)[C@@H](CN(C)C(=O)Nc2ccc(C(F)(F)F)cc2)Oc2c(NC(=O)Nc3ccc(C(F)(F)F)cc3)cccc2C1=O the results were Shn3 inh set2 16.9, KKLEB cytotox -20.1, Peg3 prom inh 56.0*, EBV LMP1 NFkB -9.0, HIF-2a inh 8.4 and CF NFkB inh 4.8.
NC(=O)NC(Cc1ccccc1)c1ccccc1 (stereo unspecified) was read as Shn3 inh set2 16.1, KKLEB cytotox 12.4, Peg3 prom inh 8.9, EBV LMP1 NFkB 3.3, HIF-2a inh 6.1 and CF NFkB inh 0.8.
Screening O=C(c1ccoc1)N1CCN(c2cc(-c3cccc(F)c3)nc3cc(-c4cccc(Cl)c4)nn23)CC1 returned Shn3 inh set2 90.8*, KKLEB cytotox -14.9, Peg3 prom inh 20.9, EBV LMP1 NFkB 8.2, HIF-2a inh 8.9 and CF NFkB inh 0.7.
Screening COc1ccc2nc(C)cc(Nc3ccc(N4CCOCC4)cc3)c2c1 returned Shn3 inh set2 8.0, KKLEB cytotox -9.6, Peg3 prom inh 28.6, EBV LMP1 NFkB -3.8, HIF-2a inh 30.3 and CF NFkB inh -39.9.
CCCCCCCCCCCCCCCC[n+]1ccccc1 was read as Shn3 inh set2 96.8*, KKLEB cytotox -50.2*!, Peg3 prom inh 97.3*, EBV LMP1 NFkB 29.2, HIF-2a inh 93.1* and CF NFkB inh 61.9*.
CCCOc1ccc(C(=O)c2ccccc2C(=O)OC2CCOC2=O)cc1OCCC (stereo unspecified) was read as Shn3 inh set2 0.6, KKLEB cytotox 6.5, Peg3 prom inh 8.6, EBV LMP1 NFkB -2.9, HIF-2a inh 8.3 and CF NFkB inh 1.7.
COc1ccccc1CCC(=O)Nc1ccc2c(c1)c(=O)n(C)n2C was read as Shn3 inh set2 -1.0, KKLEB cytotox 4.3, Peg3 prom inh -24.2, HIF-2a inh -20.1 and CF NFkB inh 6.6.
Screening O=C(Nc1nc2ccccc2[nH]1)Nc1ccccc1F returned Shn3 inh set2 -49.9, KKLEB cytotox 13.7, Peg3 prom inh -255.9, EBV LMP1 NFkB -36.9, HIF-2a inh -153.8 and CF NFkB inh -8.6.
`CCC(C)Sc1cccc(-c2nc3ccccn3c2NCc2ccccc2)c1` (stereo unspecified) gave Shn3 inh set2 13.5, KKLEB cytotox -16.0, Peg3 prom inh 73.3*, EBV LMP1 NFkB -3.9, HIF-2a inh -300.6 and CF NFkB inh 3.9.
`CC1=C(/C=C/C(C)=C/C=C/C(C)=C/C(=O)O)C(C)(C)CCC1` gave Shn3 inh set2 17.6, KKLEB cytotox -8.1, Peg3 prom inh 12.3, EBV LMP1 NFkB -5.0, HIF-2a inh 14.4 and CF NFkB inh 72.9*.
For COCC(C)n1c(C)cc(C(=O)COC(=O)c2cnc(Cl)c(Cl)c2)c1C (stereo unspecified) the results were Shn3 inh set2 4.2, KKLEB cytotox 3.8, Peg3 prom inh 16.4, EBV LMP1 NFkB 4.5, HIF-2a inh 7.8 and CF NFkB inh -9.6.
For COc1cc(N)c(Cl)cc1C(=O)NC1CCN(Cc2ccccc2)CC1 the results were Shn3 inh set2 -20.1, KKLEB cytotox -1.0, Peg3 prom inh -2.7, EBV LMP1 NFkB 92.4*, HIF-2a inh 3.4 and CF NFkB inh -1.1.
For CCOc1ccccc1C(=O)N[C@H](C(=O)OCc1cc([N+](=O)[O-])cc2c1OCOC2)C(C)C the results were Shn3 inh set2 1.1, KKLEB cytotox -10.8, Peg3 prom inh 31.8, EBV LMP1 NFkB 49.4*, HIF-2a inh 17.1 and CF NFkB inh 8.1.
`CN(c1ccccc1)S(=O)(=O)c1cccc(NC(=O)c2ccc3ncsc3c2)c1` gave Shn3 inh set2 88.1*, KKLEB cytotox -0.1, Peg3 prom inh 57.4*, EBV LMP1 NFkB -0.7, HIF-2a inh 8.8 and CF NFkB inh 0.8.
